A number with no mark means an inactive call. Records with an inconclusive call do not appear. A call without a number means that no potency is given here. Activity calls are given as the source filed them. Calls follow the shape of the dose curve; as a rule, active = well fitted curve in the direction sought with a large enough effect; inconclusive = small, poorly fitted or top-dose-only effect, or another doubt; inactive = no such curve, though single readings can be large; an effect the other way counts as inactive or inconclusive.
Assays:
[1] = target: Phospholipid hydroperoxide glutathione peroxidase GPX4 (Homo sapiens) (UniProt P36969); test: Primary qHTS Assay for Inhibitors of Recombinant Selenoprotein Glutathione Peroxidase 4 (GPX4) (AID 1845192); also: nearly all actives have a fitted effect of over 65% in size; as to activity change, negative = inhibition: series mostly up to about 50 µM
Phospholipid hydroperoxide glutathione peroxidase GPX4 (Homo sapiens), sequence (P36969 whole entry, looked up): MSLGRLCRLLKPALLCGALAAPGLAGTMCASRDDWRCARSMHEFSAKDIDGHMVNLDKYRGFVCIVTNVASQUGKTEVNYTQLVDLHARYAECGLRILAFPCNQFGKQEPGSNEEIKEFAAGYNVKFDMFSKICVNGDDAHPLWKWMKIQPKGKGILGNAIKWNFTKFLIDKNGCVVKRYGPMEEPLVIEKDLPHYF
In short: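 NADPH consumption followed by fluorescence at 340/450 nm, t=0 and after 15 min at room temperature. Reaction started with cumene hydroperoxide (0.5 mM final) after 30 min compound–GPX4 preincubation; final 200 nM GPX4, 100 nM GR, 1 mM GSH, 0.5 mM NADPH.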

[2] = target: Luciferin 4-monooxygenase (Photinus pyralis) (UniProt P08659); test: Primary firefly luciferase (FLuc) qHTS assay for identification of artifact compounds. (AID 1845220); also: nearly all actives have a fitted effect of over 60% in size; as to activity change, negative = inhibition: series mostly up to about 54 µM
In short: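 FLuc 10 nM; luciferin 10 uM; ATP 10 uM; Tris-acetate pH 7.6, Mg-acetate 10 mM; 15 min RT preincubation; 5 min reaction; luminescence.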

[3] = Primary fluorescence-based thiol-reactive (MSTI) qHTS assay for identification of artifact compounds. (AID 1845221); also: nearly all actives have a fitted effect of over 65% in size;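 as to activity change, negative = thiol reactive: series mostly up to about 54 µM; thiol-reactive compounds lower the probe fluorescence signal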
In short: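 Thiol-reactive compounds detected by quenching of 4 uM MSTI fluorescence (525/598 nm) after 1 h room-temperature dark incubation in PBS pH 7.4, 2% DMSO. qHTS titration; percent inhibition Hill-fitted against Acetyl-MSTI/MSTI controls.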

[4] = test system: Nanoluciferase (engineered Oplophorus gracilirostris luciferase); test: Primary Nanoluciferase (NLuc) qHTS assay for identification of artifact compounds. (AID 1845222);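 as to activity, negative = inhibition: NLuc secreted into diluted conditioned medium of S16 cells; series mostly up to about 54 µM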
In short: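 NLuc from S16 cell medium (1:55) plus test compounds, 15 min, room temperature. Luminescence after Nano-Glo (1:100) addition, 5 min.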
Potency is read from the fitted curve at half-maximal effect.

CC1CCCC2OC2C(=O)c2c(O)cc(O)cc2CC(=O)O1 (centres undefined)
Potency [1]: inactive
Potency [2]: inactive
Potency [3]: 8.44 µM (active)
Potency [4]: inactive

Cc1nnc(C(C)C)n1C1CC2CCC(C1)N2CC[C@H](NC(=O)C1CCC(F)(F)CC1)c1ccccc1 (some centres undefined)
Potency [1]: inactive
Potency [2]: inactive
Potency [3]: inactive

C[C@@H]1[C@H](O)[C@@H](C)/C=C/C=C\C=C\C=C\C=C\C=C\C=C\[C@H](O[C@@H]2O[C@H](C)[C@@H](O)[C@H](N)[C@@H]2O)C[C@@H]2O[C@](O)(C[C@@H](O)C[C@@H](O)[C@H](O)CC[C@@H](O)C[C@@H](O)CC(=O)O[C@H]1C)C[C@H](O)[C@H]2C(=O)O (stereo in doubt)
Potency [1]: inactive

C=C1C[C@]23C[C@H]1CC[C@H]2[C@@]12C=C[C@H](O)[C@@](C)(C(=O)O1)[C@H]2[C@@H]3C(=O)O
Potency [1]: inactive
Potency [2]: inactive
Potency [3]: inactive
Potency [4]: inactive

C/C=C(/C)C(=O)O[C@H]1C=C(C)C[C@H](OC(=O)c2ccc(O)cc2)C2[C@](O)(C(C)C)CC[C@@]21C (some centres undefined)
Potency [1]: inactive
Potency [2]: inactive
Potency [3]: inactive
Potency [4]: inactive

CCN(CC)Cc1cc(Nc2ccnc3cc(Cl)ccc23)ccc1O
Potency [1]: inactive

CC(C)C(=O)OCC(=O)[C@@]12O[C@H](C3CCCCC3)O[C@@H]1C[C@H]1[C@@H]3CCC4=CC(=O)C=C[C@]4(C)[C@H]3[C@@H](O)C[C@@]12C
Potency [1]: inactive

COC1=Cc2c(nc3n(c2=O)C(C)C(=O)NC3(O)C(C)C)OC=C1 (centres undefined)
Potency [1]: inactive
Potency [2]: inactive

C[C@]12CCC(=O)C=C1CC[C@@H]1[C@@H]2[C@@H](O)C[C@@]2(C)[C@H]1CC[C@]2(O)C(=O)COP(=O)(O)O
Potency [1]: 6.31 µM (active)

COC1C=C([C@@H]2CC=C3[C@@]4(C)C(CC[C@]32C)[C@@]2(C)C=CC(=O)C(C)(C)C2C[C@H]4OC(C)=O)C(=O)O1 (some centres undefined)
Potency [1]: inactive
Potency [2]: inactive
Potency [3]: inactive
Potency [4]: inactive

CO/N=C(\C(=O)N[C@@H]1C(=O)N2C(C(=O)O)=C(CSc3cnns3)CS[C@H]12)c1csc(N)n1
Potency [1]: 15.8 µM (active)

CC(C)(C)NCC(O)COc1cccc2c1CCCC2=O (centres undefined)
Potency [1]: inactive
Potency [2]: inactive
Potency [3]: inactive
Potency [4]: inactive

CC(C)N(C[C@H]1O[C@@H](n2cnc3c(N)ncnc32)[C@H](O)[C@@H]1O)C1CC(CCc2nc3ccc(C(C)(C)C)cc3[nH]2)C1 (some centres undefined)
Potency [1]: inactive
Potency [2]: inactive
Potency [3]: inactive
Potency [4]: inactive

CC[C@@H](c1ccc(F)c(F)c1)n1c(C(=O)OC)c(-c2ccno2)[nH]c1=S
Potency [1]: inactive
Potency [2]: inactive
Potency [4]: inactive

C=Cc1cc(O)cc2nc(-c3ccc(O)c(F)c3)oc12
Potency [4]: inactive

O=C(O)c1cnn(-c2nc3cc(OC(F)(F)F)c(Cl)cc3[nH]2)c1
Potency [2]: 3.01 µM (active)
Potency [3]: inactive

O=C(O)C[C@@H](NC(=O)c1cc(-c2ccc(-c3ccncc3)cc2)cs1)c1ccccc1
Potency [2]: 6.75 µM (active)
Potency [3]: inactive

N[C@H]1C[C@H]1c1ccc(-c2cccc(O)c2)cc1
Potency [1]: inactive
Potency [2]: inactive
Potency [3]: inactive
Potency [4]: inactive

C=CC1C(O[C@@H]2O[C@H](CO)[C@@H](O)[C@H](O)[C@H]2O)OC=C(C(=O)OC)C1Cc1nccc2c1[nH]c1ccccc12 (some centres undefined)
Potency [1]: inactive
Potency [2]: inactive
Potency [3]: inactive
Potency [4]: inactive

COc1cc2c(cc1OC)CN(C(=O)[C@@H](NCc1ccncc1)C(C)(C)C)CC2
Potency [1]: inactive
Potency [2]: inactive
Potency [3]: inactive
Potency [4]: inactive

COc1cccc(-c2ccc([C@@H](Oc3cc(-c4ccc(C[C@H](N)C(=O)O)cc4)nc(N)n3)C(F)(F)F)cc2)c1
Potency [2]: inactive
Potency [3]: inactive
Potency [4]: inactive

O=C1NC(Cc2ccc(O)cc2)C(=O)N2CCCC12 (centres undefined)
Potency [1]: inactive
Potency [2]: inactive
Potency [3]: inactive
Potency [4]: inactive

CC1(CO)CC[C@]2(C(=O)O[C@@H]3O[C@H](CO)[C@@H](O)[C@H](O)[C@H]3O)CC[C@]3(C)C(=CCC4[C@@]5(C)C[C@H](O)[C@H](O[C@@H]6OC[C@@H](O)[C@H](O)[C@H]6O)[C@@](C)(CO)C5CC[C@]43C)C2C1 (some centres undefined)
Potency [1]: inactive
activity change, negative = inhibition [2]: 4.3% [at 11.6 µM]
activity change, negative = thiol reactive [3]: 76.2% [at 11.5 µM]
activity, negative = inhibition [4]: 0% [at 11.6 µM]

CCOc1c2c(c(OCC)c3ccccc13)C(=O)N(c1ccc(CC(=O)NS(=O)(=O)c3ccccc3)cc1)C2
Potency [1]: inactive
Potency [3]: inactive
Potency [4]: 12 µM (active)

C[C@@H]1CC[C@H]2C(C)(C)[C@H](O)[C@H](O)C[C@]2(C)[C@@]12Cc1c(O)cc3c(c1O2)CNC3=O
Potency [1]: inactive
Potency [3]: inactive
Potency [4]: inactive

O=c1c2cccnc2n(-c2cccc([N+](=O)[O-])c2)c(=O)n1Cc1ccncc1
Potency [1]: inactive
Potency [2]: inactive
Potency [4]: inactive

CC1(C)CC[C@]2(C(=O)O[C@@H]3O[C@H](CO)[C@@H](O)[C@H](O)[C@H]3O)CC[C@]3(C)C(=CCC4[C@@]5(C)C[C@@H](O)[C@H](O)[C@@](C)(CO)C5CC[C@]43C)C2C1 (some centres undefined)
Potency [1]: inactive
Potency [2]: inactive
Potency [3]: inactive
Potency [4]: inactive

CC(C)(O)/C=C1/C(=O)C(C)(C)C(=O)C(C)(C)C1(O)O[C@@H]1O[C@H](COC(=O)c2cc(O)c(O)c(O)c2)[C@@H](O)[C@H](O)[C@H]1O (some centres undefined)
Potency [1]: inactive
Potency [2]: inactive
Potency [3]: 0.707 µM (active)
Potency [4]: inactive

COC(=O)[C@@H]1C2CC3c4[nH]c5ccccc5c4CCN3CC2CC[C@@H]1O (some centres undefined)
Potency [1]: inactive
Potency [2]: inactive
Potency [3]: inactive
Potency [4]: inactive

C=C[C@H]1[C@H](O[C@@H]2O[C@H](CO)[C@@H](O)[C@H](O)[C@H]2O)OC=C(C(=O)OC)[C@H]1C[C@@H]1N[C@H](C(=O)O)Cc2c1[nH]c1ccccc21
Potency [1]: inactive
Potency [2]: inactive
Potency [4]: inactive

CCC[C@@H]1C[C@@H](C(=O)N[C@@H]([C@H]2O[C@H](SC)[C@H](O)[C@@H](O)[C@@H]2O)[C@@H](C)O)N(C)C1
Potency [1]: inactive
Potency [2]: inactive
Potency [3]: inactive
Potency [4]: inactive

CC1(C)OC(=O)C(OCC2CC2)=C1c1ccc(S(C)(=O)=O)cc1
Potency [1]: inactive
Potency [3]: inactive
Potency [4]: inactive

COc1c(C(CC(C)C)OC(C)=O)ccc(Oc2c(O)cc(C)cc2/C=C/C(C)=O)c1C(=O)O (centres undefined)
Potency [1]: inactive
Potency [2]: inactive
Potency [3]: 4.62 µM (active)
Potency [4]: inactive

c1ccc(Nc2nc3c(s2)CCCc2[nH]ncc2-3)nc1
Potency [1]: inactive
Potency [2]: 8.49 µM (active)
Potency [3]: 1.5 µM (active)
Potency [4]: inactive

CN1CC[C@@H](NC(=O)Nc2ccc(C#N)cc2)C[C@@H]1c1nc2ccccc2[nH]1
Potency [1]: inactive
Potency [2]: inactive
Potency [3]: inactive
Potency [4]: inactive

C#Cc1cnc2[nH]c(=O)n(C(CC)CC)c2n1
Potency [1]: 18 µM (active)
Potency [2]: inactive
Potency [4]: inactive

CCC(NC(=O)CC(NC(=O)C(CO)NC(=O)C(CC)NC(=O)c1ccc[nH]1)c1ccccc1)C(=O)O (centres undefined)
Potency [1]: inactive
Potency [2]: inactive
Potency [3]: inactive
Potency [4]: inactive

CCOC(=O)[C@H](CCc1ccccc1)CC1(C(=O)N[C@H]2CCc3ccccc3N(CC(=O)O)C2=O)CCCC1
Potency [1]: inactive
Potency [2]: inactive
Potency [3]: inactive
Potency [4]: inactive

Nc1nc(CC(=O)Nc2ccc(CCNCC(O)c3ccccc3)cc2)cs1 (centres undefined)
Potency [1]: inactive
Potency [2]: inactive
Potency [3]: inactive
Potency [4]: inactive

COc1ccc2c(c1)OC[C@]1(O)c3cc4c(cc3O[C@H]21)OCO4
Potency [1]: inactive
Potency [2]: inactive
Potency [4]: inactive

C/C=C/C=C/C=C/C(=O)O[C@@H]1[C@@H](OC)C2=C(C(=O)N(C(C)C(=O)O)C2)[C@@]2(C)CCCC(C)(C)[C@H]12 (some centres undefined)
Potency [1]: inactive
Potency [2]: inactive
Potency [3]: inactive
Potency [4]: inactive

NC(=O)c1ccc(OCC2NC(=O)C3CCCN3C2=O)cc1 (centres undefined)
Potency [1]: inactive
Potency [2]: inactive
Potency [4]: inactive

CCC[C@@H]1C[C@@H](C(=O)N[C@H](C(C)Cl)[C@H]2O[C@H](SC)[C@H](O)[C@@H](O)[C@H]2O)N(C)C1 (some centres undefined)
Potency [1]: inactive
Potency [2]: inactive
Potency [3]: inactive
Potency [4]: inactive

Cc1nnc(C(C)C)n1C1CC2CCC(C1)N2CCC(NC(=O)C1CCC(F)(F)CC1)c1ccccc1 (centres undefined)
Potency [1]: inactive
Potency [2]: inactive
Potency [3]: inactive
Potency [4]: inactive

CC(=O)Oc1cc2c(s1)CCN([C@H](C(=O)C1CC1)c1ccccc1F)C2
Potency [1]: inactive
Potency [2]: inactive
Potency [4]: inactive

COc1cccc(-n2nc(C(=O)O)cc2-c2ccc(C3CCCCC3)c(Cl)c2)c1
Potency [2]: inactive
Potency [3]: inactive
Potency [4]: inactive

CC1=C2C=C(CO)C(CO)CCC2(C)CCC1=O (centres undefined)
Potency [1]: inactive
Potency [2]: inactive
Potency [4]: inactive

COc1cc(O[C@@H]2O[C@H](CO)[C@@H](O)[C@H](O)[C@H]2O)c(CCC(=O)OC[C@H]2O[C@@H](Oc3cc(OC)c(C4OC(=O)C(C)(O)C4O)cc3CCC(=O)O)[C@H](O)[C@@H](O)[C@@H]2O)cc1C1OC(=O)C(C)(O)C1O (some centres undefined)
Potency [1]: inactive
activity change, negative = inhibition [2]: 1.78% [at 11.6 µM]
activity change, negative = thiol reactive [3]: 56% [at 11.5 µM]
activity, negative = inhibition [4]: 0.289% [at 11.6 µM]

CC(=O)[C@@H]1CC[C@]2(C(=O)O)CC[C@]3(C)C(CCC4[C@@]5(C)CC[C@H](O)C(C)(C)C5CC[C@]43C)C12 (some centres undefined)
Potency [1]: inactive
Potency [2]: inactive
Potency [3]: inactive
Potency [4]: inactive

COc1ccc(/C=C/C(=O)O[C@@H]2[C@@H](OC(C)=O)[C@@H](OC(C)=O)[C@H](O[C@H]3[C@@H]4C=CO[C@@H](O[C@@H]5O[C@H](CO)[C@@H](O)[C@H](O)[C@H]5O)[C@@H]4[C@@]4(CO)O[C@@H]34)O[C@H]2C)cc1O
Potency [1]: inactive
Potency [2]: inactive
Potency [4]: inactive

Cn1c(=O)cc(N2CCCC(N)C2)n(Cc2ccccc2C#N)c1=O (centres undefined)
Potency [1]: inactive
Potency [2]: inactive
Potency [4]: inactive
